Experimental data as given in paper PMC6451091, “NextPBM: a platform to study cell-specific transcription factor binding and cooperativity”.
The full ranking holds about 3,700 sequences; the median of “z-score” is about 4, and the highest 2% start at about 8.4. The full list was thinned out, with the highest values kept by preference.

Legend:
PU.1 (IVT) [1] = target: PU.1 (IVT) (UniProt P17947 1-270); test: protein-binding microarray (PBM); 20 mM HEPES pH 7.9, 100 mM NaCl, 1 mM DTT, 0.2 mg/mL BSA, 0.02% Triton X-100, 2% milk, 0.4 mg/mL salmon testes DNA; 1 h; temperature not stated; high values mean tight binding; conditions: dsDNA, one strand shown
How it was run: (§1)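 Untagged full-length PU.1 was produced by coupled human in vitro transcription/translation and incubated for 1 h on custom double-stranded DNA microarrays in HEPES pH 7.9 containing 100 mM NaCl, 2% milk and salmon testes DNA. Each array carried 20-bp genomic sites and single-nucleotide variants, with 10 probes per site (5 per orientation). Bound protein was detected with anti-PU.1 followed by a fluorescent secondary antibody. Binding values are z-scores calculated from scanned fluorescence after linear-regression normalisation.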

PU.1 (IVT) [2] = target: PU.1 (IVT) (UniProt P17947 1-270); test: as above; conditions: dsDNA, one strand shown; remark: listed apart in the source
How it was run: as §1

Row | Sequence | binding signal (PU.1 (IVT) [1]) | binding signal (PU.1 (IVT) [2])
1 | GCCTAGCACAAAAAAGGGAAGTGAAGTACGTGCTAGGTCTTGATTCGCTTGACGCTGCTG | 7.2 z-score | 
2 | GCCTAGCACAAAAAGGGGAAGTTGGGGATGTGCTAGGTCTTGATTCGCTTGACGCTGCTG | 8.45 z-score | 
3 | GCCTAGCACAAAAAGGGGAAGTCAATTTTGTGCTAGGTCTTGATTCGCTTGACGCTGCTG | 8.55 z-score | 
4 | GCCTAGCACAAAAAAAGGAAGTCTGTTTTGTGCTAGGTCTTGATTCGCTTGACGCTGCTG |  | 6.43 z-score
5 | GCCTAGCACAAAAAAGGGAAGTGCAAGATGTGCTAGGTCTTGATTCGCTTGACGCTGCTG | 7.79 z-score | 
6 | GCCTAGCACAAAAAGGGGAAGTACTGCGAGTGCTAGGTCTTGATTCGCTTGACGCTGCTG | 8.58 z-score | 
7 | GCCTAGCACAAAGAAGGGAAGTGACTTGCGTGCTAGGTCTTGATTCGCTTGACGCTGCTG | 3.86 z-score | 
8 | GCCTAGCACAAAAAGGGGAAGTCAAATTGGTGCTAGGTCTTGATTCGCTTGACGCTGCTG | 8.09 z-score | 
9 | GCCTAGCACAAAAAGGGGAAGTGATGGCGGTGCTAGGTCTTGATTCGCTTGACGCTGCTG | 8.22 z-score | 
10 | GCCTAGCACAAAAAAGGGAAGTGGATGCTGTGCTAGGTCTTGATTCGCTTGACGCTGCTG | 7.67 z-score | 
11 | GCCTAGCACAAAAGGAGGAAGTACTGTGAGTGCTAGGTCTTGATTCGCTTGACGCTGCTG | 7.12 z-score | 
12 | GCCTAGCACAAAAAGGGGAAGTGACTTTCGTGCTAGGTCTTGATTCGCTTGACGCTGCTG | 8.66 z-score | 
13 | GCCTAGCACTTAAACAGGAAGTGTGTAATGTGCTAGGTCTTGATTCGCTTGACGCTGCTG | 5.79 z-score | 
14 | GCCTAGCACTTAAGGAGGAACTGAAACCAGTGCTAGGTCTTGATTCGCTTGACGCTGCTG |  | 2.65 z-score
15 | GCCTAGCACTAAAGGAGGAACTGAAAACAGTGCTAGGTCTTGATTCGCTTGACGCTGCTG |  | 3.62 z-score
16 | GCCTAGCACTAAAAGAGGAACTGAAACCAGTGCTAGGTCTTGATTCGCTTGACGCTGCTG | 6.72 z-score | 
17 | GCCTAGCACCTGCAAAGGAAGTCTGGGCCGTGCTAGGTCTTGATTCGCTTGACGCTGCTG |  | 0.767 z-score
18 | GCCTAGCACTGGAAGAGGAAGTTGGTTTTGTGCTAGGTCTTGATTCGCTTGACGCTGCTG | 7.15 z-score | 
19 | GCCTAGCACCATTTGTAGAAGTACTGTGCGTGCTAGGTCTTGATTCGCTTGACGCTGCTG |  | 0.808 z-score
20 | GCCTAGCACAAAAAGCAGAAGTGTTCTGTGTGCTAGGTCTTGATTCGCTTGACGCTGCTG | 6.88 z-score | 
21 | GCCTAGCACAAAAAGGGGAAGTCTGGACTGTGCTAGGTCTTGATTCGCTTGACGCTGCTG | 7.65 z-score | 

Row | Sequence | binding signal (PU.1 (IVT) [1]) | binding signal (PU.1 (IVT) [2])
22 | GCCTAGCACAAAAAGGGGAAGTGCTTTCTGTGCTAGGTCTTGATTCGCTTGACGCTGCTG | 8.76 z-score | 
23 | GCCTAGCACAAAAAGGGGAAGTGTGCTGCGTGCTAGGTCTTGATTCGCTTGACGCTGCTG | 8.33 z-score | 
24 | GCCTAGCACGAAAAGAGGAAGTGGAATTTGTGCTAGGTCTTGATTCGCTTGACGCTGCTG | 8.92 z-score | 
25 | GCCTAGCACGAAAAGAGGAAGTCGAATTAGTGCTAGGTCTTGATTCGCTTGACGCTGCTG | 8.06 z-score | 
26 | GCCTAGCACGAAATGAGGAAGTGCTAGTGGTGCTAGGTCTTGATTCGCTTGACGCTGCTG | 8.07 z-score | 
27 | GCCTAGCACGGAAAGAGGAAGTCAAAAATGTGCTAGGTCTTGATTCGCTTGACGCTGCTG | 7.85 z-score | 
28 | GCCTAGCACGAAAAGAGGAAGTCAGAAATGTGCTAGGTCTTGATTCGCTTGACGCTGCTG | 8.35 z-score | 
29 | GCCTAGCACGAAAAGAGGAAGTCAAATTCGTGCTAGGTCTTGATTCGCTTGACGCTGCTG | 8.31 z-score | 
30 | GCCTAGCACGAAAAGAGGAAGTCAGACTAGTGCTAGGTCTTGATTCGCTTGACGCTGCTG | 8.15 z-score | 
31 | GCCTAGCACGAAATGAGGAAGTGAAATTGGTGCTAGGTCTTGATTCGCTTGACGCTGCTG | 8.42 z-score | 
32 | GCCTAGCACGAAAAGAGGAAGTCAAATTTGTGCTAGGTCTTGATTCGCTTGACGCTGCTG | 8.44 z-score | 
33 | GCCTAGCACAGAAAAAGGAAGTGGAATTTGTGCTAGGTCTTGATTCGCTTGACGCTGCTG | 6.29 z-score | 
34 | GCCTAGCACGAAAAGAGGAAGTCAAACTTGTGCTAGGTCTTGATTCGCTTGACGCTGCTG | 8.22 z-score | 
35 | GCCTAGCACGAAATGAGGAAGTGGCTGGTGTGCTAGGTCTTGATTCGCTTGACGCTGCTG | 7.9 z-score | 
36 | GCCTAGCACAAAAAAAGGAAATGAAAGTAGTGCTAGGTCTTGATTCGCTTGACGCTGCTG | 3.32 z-score | 
37 | GCCTAGCACGTCAAAAAAAGGAAAAAGCCGTGCTAGGTCTTGATTCGCTTGACGCTGCTG |  | 0.885 z-score
38 | GCCTAGCACAAGAAGCGGAAGTGAAAGACGTGCTAGGTCTTGATTCGCTTGACGCTGCTG | 6.8 z-score | 
39 | GCCTAGCACAGAAAAAGGAACTGGCTAGAGTGCTAGGTCTTGATTCGCTTGACGCTGCTG |  | 3.75 z-score
40 | GCCTAGCACCAAAAGAGGAAGTGAGAAGCGTGCTAGGTCTTGATTCGCTTGACGCTGCTG | 8.31 z-score | 
41 | GCCTAGCACGAAAACAGGAAGTGACTGTTGTGCTAGGTCTTGATTCGCTTGACGCTGCTG | 8.08 z-score | 
42 | GCCTAGCACGAAATGAGGAAGTGATTAGGGTGCTAGGTCTTGATTCGCTTGACGCTGCTG | 8.13 z-score | 

Row | Sequence | binding signal (PU.1 (IVT) [1]) | binding signal (PU.1 (IVT) [2])
43 | GCCTAGCACGAAATGAGGAAGTTGAGAGCGTGCTAGGTCTTGATTCGCTTGACGCTGCTG | 8.36 z-score | 
44 | GCCTAGCACGAAAAGAGGAAGTCAAATTGGTGCTAGGTCTTGATTCGCTTGACGCTGCTG | 8.37 z-score | 
45 | GCCTAGCACGAAAAGAGGAAGTGAAATTGGTGCTAGGTCTTGATTCGCTTGACGCTGCTG | 8.72 z-score | 
46 | GCCTAGCACGAAATGAGGAAGTGTAAACAGTGCTAGGTCTTGATTCGCTTGACGCTGCTG | 7.49 z-score | 
47 | GCCTAGCACGAAAAGAGGAAATGAGAGAGGTGCTAGGTCTTGATTCGCTTGACGCTGCTG |  | 5.36 z-score
48 | GCCTAGCACGAAGAGAGGAAGTGAAATTGGTGCTAGGTCTTGATTCGCTTGACGCTGCTG |  | 5.29 z-score
49 | GCCTAGCACGAAGAGAGGAAGTCAAATTGGTGCTAGGTCTTGATTCGCTTGACGCTGCTG |  | 4.29 z-score
50 | GCCTAGCACGAAAAGAGGAAATGAAATTGGTGCTAGGTCTTGATTCGCTTGACGCTGCTG |  | 6.51 z-score
51 | GCCTAGCACGAAATGAGGAAGTTGGTGCTGTGCTAGGTCTTGATTCGCTTGACGCTGCTG | 8.11 z-score | 
52 | GCCTAGCACGAAAAAAGGAAGTCAAATTGGTGCTAGGTCTTGATTCGCTTGACGCTGCTG |  | 5.97 z-score
53 | GCCTAGCACGAAATGAGGAAGTACCTAAAGTGCTAGGTCTTGATTCGCTTGACGCTGCTG | 8.71 z-score | 
54 | GCCTAGCACGAAATAGGGAAGTGTGAGTTGTGCTAGGTCTTGATTCGCTTGACGCTGCTG | 6.74 z-score | 
55 | GCCTAGCACTGAGAGGGGAAGTGGCAGCTGTGCTAGGTCTTGATTCGCTTGACGCTGCTG |  | 4.01 z-score
56 | GCCTAGCACTGGAGGAGGAACTGAAATACGTGCTAGGTCTTGATTCGCTTGACGCTGCTG | 2.94 z-score | 
57 | GCCTAGCACTGAAAGGGGAAGTCAGATAGGTGCTAGGTCTTGATTCGCTTGACGCTGCTG |  | 6.45 z-score
58 | GCCTAGCACCAAATGAGGAACTGATGCGAGTGCTAGGTCTTGATTCGCTTGACGCTGCTG | 6.15 z-score | 
59 | GCCTAGCACCAAAGGAGGAACTGAAACCAGTGCTAGGTCTTGATTCGCTTGACGCTGCTG |  | 3.2 z-score
60 | GCCTAGCACTGAAAGGGGAAGTGGGTGCCGTGCTAGGTCTTGATTCGCTTGACGCTGCTG |  | 6.37 z-score
61 | GCCTAGCACCGAAAGGGGAAGTGCTAAGCGTGCTAGGTCTTGATTCGCTTGACGCTGCTG | 6.82 z-score | 
62 | GCCTAGCACGAAAAGAGGAAGTCAATTTGGTGCTAGGTCTTGATTCGCTTGACGCTGCTG | 8.54 z-score | 
63 | GCCTAGCACGGAAAGAGGAAGTCAAATTGGTGCTAGGTCTTGATTCGCTTGACGCTGCTG | 7.8 z-score | 

Row | Sequence | binding signal (PU.1 (IVT) [1]) | binding signal (PU.1 (IVT) [2])
64 | GCCTAGCACGAAAAGAGGAAGTCAAACTGGTGCTAGGTCTTGATTCGCTTGACGCTGCTG | 7.89 z-score | 
65 | GCCTAGCACTACCCTTTAAAAATAGTTCAGTGCTAGGTCTTGATTCGCTTGACGCTGCTG |  | 0.827 z-score
66 | GCCTAGCACAGAGAGAGGAAGTGATTACAGTGCTAGGTCTTGATTCGCTTGACGCTGCTG | 4.98 z-score | 
67 | GCCTAGCACTTCAGGGGGAAGTACTGTGTGTGCTAGGTCTTGATTCGCTTGACGCTGCTG |  | 3.94 z-score
68 | GCCTAGCACCACAAGAGGAAGTCCCACAAGTGCTAGGTCTTGATTCGCTTGACGCTGCTG |  | 3.93 z-score
69 | GCCTAGCACTCCAGGAGGAACTACTGTGTGTGCTAGGTCTTGATTCGCTTGACGCTGCTG | 2.59 z-score | 
70 | GCCTAGCACAGAAAGAGGAAGTCCTCTCTGTGCTAGGTCTTGATTCGCTTGACGCTGCTG | 8.3 z-score | 
71 | GCCTAGCACAGAAAGAGGAAGTAGATATTGTGCTAGGTCTTGATTCGCTTGACGCTGCTG | 8.76 z-score | 
72 | GCCTAGCACAGAAAGGGGAAGTGACTTGCGTGCTAGGTCTTGATTCGCTTGACGCTGCTG | 8.13 z-score | 
73 | GCCTAGCACACAGAGAGGAAGTAGATAAAGTGCTAGGTCTTGATTCGCTTGACGCTGCTG |  | 4.75 z-score
74 | GCCTAGCACAGAGAGAGGAAGTGAAAGTAGTGCTAGGTCTTGATTCGCTTGACGCTGCTG |  | 4.81 z-score
75 | GCCTAGCACAGAGAGGGGAAGTGACTTGCGTGCTAGGTCTTGATTCGCTTGACGCTGCTG | 4.95 z-score | 
76 | GCCTAGCACAGAAAGAGGAAGTGTAAAAAGTGCTAGGTCTTGATTCGCTTGACGCTGCTG | 8.57 z-score | 
77 | GCCTAGCACAGAAAGAGGAAGTTGGCTCTGTGCTAGGTCTTGATTCGCTTGACGCTGCTG | 8.56 z-score | 
78 | GCCTAGCACAGAAAGAGGAACTGAAAAGTGTGCTAGGTCTTGATTCGCTTGACGCTGCTG | 6.62 z-score | 
79 | GCCTAGCACAGAGAGAGGAAGTGAGCTCTGTGCTAGGTCTTGATTCGCTTGACGCTGCTG |  | 4.31 z-score
80 | GCCTAGCACAGGAAGAGGAAGAGGAAGAAGTGCTAGGTCTTGATTCGCTTGACGCTGCTG |  | 4.95 z-score
81 | GCCTAGCACAGAAAGAGGAAGTGACTTGCGTGCTAGGTCTTGATTCGCTTGACGCTGCTG | 8.54 z-score | 
